# Assay outcomes: PubChem, several laboratories
# Only some compounds are listed: those with a hit (about 4.1% of all), similar ones and a draw of the others.
# Mtb FBA inh – Mtb fructose-bisphosphate aldolase inhibition | inhibition, % at 1 µM | P9WQA3 | purified M. tuberculosis FBA, fluorescence read-out | 2.3% of 360,000 active; in the data active = inhibition above about 27%;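 also: 0% = vehicle and 100% = reference inhibitor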
# Target sequence (P9WQA3 whole entry, looked up): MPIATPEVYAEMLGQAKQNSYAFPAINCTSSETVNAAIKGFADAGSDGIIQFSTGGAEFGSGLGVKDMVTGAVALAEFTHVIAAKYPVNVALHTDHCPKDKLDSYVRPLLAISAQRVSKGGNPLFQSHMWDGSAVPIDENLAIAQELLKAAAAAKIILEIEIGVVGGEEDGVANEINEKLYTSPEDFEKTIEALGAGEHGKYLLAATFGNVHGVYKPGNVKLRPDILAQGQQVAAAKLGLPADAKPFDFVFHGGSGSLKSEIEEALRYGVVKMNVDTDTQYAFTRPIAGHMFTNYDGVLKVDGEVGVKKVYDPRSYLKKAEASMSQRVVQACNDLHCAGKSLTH
# UGM FP inh – inhibitors of M. tuberculosis UDP-galactopyranose mutase | P9WIQ1 | purified UGM, fluorescence polarization probe displacement | inhibition, % at 10 µM | 0.06% of 320,000 active | AID 504406; in the data active = inhibition above about 10%, passing the limit was not always enough
# Rv3671c protease – Rv3671c (M. tuberculosis) protease inhibition. P9WHR9. inhibition, % at 5.96 µM. 0.048% of 320,000 active. AID 2606; in the data active = inhibition above about 38%;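 also: extracellular domain of Rv3671c used as enzyme; 0% = enzyme with DMSO and 100% = no enzyme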
# RecA splice inh – Mtb RecA intein splicing inhibition | cell-free RecA intein splicing, fluorescence | inhibition, % (no concentration beside the values) | 0.75% of 290,000 active | AID 2221 | P9WHJ3; in the data active = inhibition above about 30%;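 also: 0% = vehicle wells and 100% = reference inhibitor control wells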
# BH1578 lux ind – quorum light induction in luxS cqsA deficient V. cholerae. V. cholerae BH1578 lux reporter, luminescence, 6 h. activation, % at 18.7 µM. 0.16% of 350,000 active. AID 588436; in the data active = activation mostly above about 9.7%, no sharp cut-off
# GDH-TPI inh – GDH-TPI coupled enzyme inhibition counter-screen; inhibition, % at 4.8 µM; GDH-TPI coupled enzyme counterscreen, NADH absorbance; AID 588335; 1.2% of 360,000 active; in the data active = inhibition above about 30%;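 also: 0% = DMSO wells and 100% = wells lacking the enzyme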
# The depositor's hits bear a star; i = inactive; x = not tested or not shown; + = active, no number.
SMILES,Mtb FBA inh,UGM FP inh,Rv3671c protease,RecA splice inh,BH1578 lux ind,GDH-TPI inh
COc1ccc2c(Cn3cnc4cc([N+](=O)[O-])ccc4c3=O)cc(=O)oc2c1,5,0,1,-1,0,31*
COc1ccccc1-c1c(C)oc2c(CN3CCN(CCO)CC3)c(O)ccc2c1=O,176*,x,x,-2,0,14
C#CCOCCOCCOCCNc1nc(N2CCN(C(=O)Cn3cc(CCO)nn3)CC2)nc(N2CCN(C(=O)[C@H](CCCCN)n3cc(CC(C)O)nn3)CC2)n1 (some centres undefined),2,x,x,x,i,-7
CCc1nc2ccc(C(=O)NCC3CCCCC3)cn2c1N(CCC(C)C)CCN(C)C,4,x,x,x,0,17
CC[C@]12C(=O)N(C)C[C@H]([C@@H]3C(=O)N(Cc4ccccc4)C(=O)[C@@H]31)N2C(=O)c1ccc(C(C)(C)C)cc1,-1,x,x,x,0,-1
COc1ccc(CCN2CC(C(=O)NCc3cccc(F)c3)CCC2=O)cc1 (centres undefined),-2,x,x,x,-1,5
CCC(C)NC(=O)c1c(N)n(Cc2ccc3c(c2)OCO3)c2nc3ccccc3nc12 (centres undefined),20,1,-11,41*,i,20
C[C@H](CO)N1C[C@H](C)[C@H](CN(C)S(=O)(=O)c2ccc(C#N)cc2)OCc2cnnn2CCCC1=O,0,x,x,x,0,1
CC1CCCN(C(=O)c2cn(-c3ccccc3)nc2-c2cccnc2)C1 (centres undefined),2,-3,2,9,-1,-9
COc1cccc(/C=C/C(=O)NCc2ccc(S(N)(=O)=O)cc2)c1,28*,-5,14,1,0,-4
CSc1nc(=S)c2[nH]c(=S)[nH]c2[nH]1,-2,2,x,-4,2,33*
COc1ccccc1Cc1c(-c2ccc(C#N)cc2)nc2ccc(Br)cn12,1,x,x,x,x,x
CC(Sc1nnc(Cc2ccccc2)o1)C(=O)Nc1ccccc1[N+](=O)[O-] (centres undefined),0,2,-14,x,0,3
Oc1ccc(/C=N/NC(=S)Nc2cccnc2)cc1,5,3,-4,-3,-4,36*
CCCCSc1cc(=O)[nH]c(N)n1,-6,0,6,-7,0,9
CC(C)N1CC=C2C(C#N)=C(N)C(C#N)(C#N)C(c3ccccc3)C2C1 (centres undefined),+,8,-8,-38,i,1
COc1ccc(-c2cc3ccc(OC(C)C(=O)O)cc3oc2=O)cc1 (centres undefined),+,1,x,-199,5,16
Oc1ccc(/C=N/NC(=S)N/N=C/c2ccc(O)cc2)cc1,4,0,7,-3,0,75*
COc1ccc(-c2c(C)c3cc(O)ccc3oc2=O)cc1OC,1,3,-25,-2,-1,13
COCC(=O)N1CCC(Oc2ccc(C(=O)NC3CCOC(C)(C)C3)cc2)CC1 (centres undefined),1,2,1,2,-1,7
N#Cc1c(NC(=O)c2ccccc2Cl)n(Cc2ccccc2)c2nc3ccccc3nc12,35*,2,-72,x,1,7
CC[C@@H](C)[C@H](NC(=O)Cc1c(C)c2c(cc(C)c3c(C)c(C)oc32)oc1=O)C(=O)O,27,-3,x,-30,i,10
Cc1[nH][nH]c(=O)c1C,4,3,-5,x,-1,5
O=C(N/N=C/C=C/c1ccccc1)c1cc(C2CC2)[nH]n1,-1,-2,7,-1,i,67*
CC(Cc1nnc(SCC(=O)O)n1N)c1ccccc1 (centres undefined),6,-1,4,-1,0,9
SMILES,Mtb FBA inh,UGM FP inh,Rv3671c protease,RecA splice inh,BH1578 lux ind,GDH-TPI inh
CN(C)S(=O)(=O)c1cccc(-c2cn3cccnc3n2)c1,173*,0,3,-7,2,6
N#CCCN(Cc1ccccc1)C(C(=O)NC1CCCCC1)C1CC1 (centres undefined),1,x,x,x,x,x
C=C(C)CSc1nc2nc(C)c(Br)cc2[nH]1,2,1,3,3,0,36*
COc1ccc(-c2cc(=O)oc3cc(OCC(C)=O)ccc23)cc1,2,-2,-4,1,i,17
CC(=O)c1cccc(NS(=O)(=O)c2ccc(N/C=C/C(=O)c3ccc(F)cc3)cc2)c1,2,0,-71,-3,i,12
O=C(CCCN1C(=O)S/C(=C\C=C\c2ccccc2)C1=O)Nc1ccc(C(=O)O)cc1,4,1,-35,30*,0,19
